PostGolgi yeast: growth inhibition of a yeast mutant, post-Golgi transport screen. AID 739. post-Golgi transport phenotypic cell assay. inhibition, % at 10 µM. 98,000 tested, 0.9% active;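 also: yeast cells grown in 1536-well plates; yeast grown about 18 h at 30C before absorbance read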
EphB4 antag: EphB4-ephrin-B2 interaction antagonism | P54760 | EphB4 LBD / TNYL-RAW-Alexa532 peptide, fluorescence polarization | inhibition, % at 7 µM | 97,000 tested, 0.15% active;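 active = inhibition above the screen-wide mean inhibition plus 3 SD, cut at about 15% in these data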
Target sequence (P54760 whole entry, looked up, the tested form may be a part): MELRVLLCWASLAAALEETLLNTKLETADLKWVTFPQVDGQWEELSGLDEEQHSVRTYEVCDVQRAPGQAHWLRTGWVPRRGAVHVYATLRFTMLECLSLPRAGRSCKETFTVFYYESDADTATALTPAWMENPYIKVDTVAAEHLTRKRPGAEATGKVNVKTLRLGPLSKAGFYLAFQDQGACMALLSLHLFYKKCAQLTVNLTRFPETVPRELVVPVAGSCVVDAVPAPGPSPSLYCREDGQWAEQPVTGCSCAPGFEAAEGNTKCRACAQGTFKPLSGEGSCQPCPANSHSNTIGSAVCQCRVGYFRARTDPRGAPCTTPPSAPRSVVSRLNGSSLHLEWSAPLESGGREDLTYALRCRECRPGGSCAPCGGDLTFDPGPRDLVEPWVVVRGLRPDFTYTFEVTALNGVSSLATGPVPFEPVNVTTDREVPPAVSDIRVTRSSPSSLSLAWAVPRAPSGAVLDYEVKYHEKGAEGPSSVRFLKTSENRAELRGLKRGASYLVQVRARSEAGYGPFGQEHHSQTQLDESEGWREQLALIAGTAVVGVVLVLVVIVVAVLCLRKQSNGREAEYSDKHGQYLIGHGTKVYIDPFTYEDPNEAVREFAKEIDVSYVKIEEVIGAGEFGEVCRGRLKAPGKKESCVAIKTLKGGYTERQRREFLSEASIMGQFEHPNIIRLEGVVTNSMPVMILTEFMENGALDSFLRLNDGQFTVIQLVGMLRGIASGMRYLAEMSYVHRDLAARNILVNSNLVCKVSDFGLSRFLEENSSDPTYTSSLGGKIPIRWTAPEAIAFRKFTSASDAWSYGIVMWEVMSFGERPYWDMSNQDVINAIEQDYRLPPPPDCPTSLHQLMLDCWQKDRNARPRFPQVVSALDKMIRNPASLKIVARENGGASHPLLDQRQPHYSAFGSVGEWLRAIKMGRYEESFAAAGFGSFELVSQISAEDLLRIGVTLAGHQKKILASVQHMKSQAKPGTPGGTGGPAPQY
PostGolgi ctrl: inhibits growth of the yeast control strain; efflux-deficient yeast background strain, growth absorbance A615, 16 h; inhibition, % at 10 µM; 98,000 tested, 5% active
Candida biofilm: kills Candida albicans biofilms; 85,000 tested, 0.14% active; inhibition, % at 6 µM; AID 834; C. albicans biofilm + clotrimazole, Alamar Blue;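 active = inhibition above 20%; inactive = inhibition below 20%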;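 also: preformed 24 hr biofilms exposed to compound for 48 hr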
Large screens that a line does not name were inactive; [ ] = remark or other dose. Hits are enriched below; roughly 5.2% of the tested compounds scored in any of these assays. Rule as the data show it, unless noted: active = inhibition above about 30%; inactive = the rest.

CC(C)(C)n1nnnc1C(c1cccs1)N(Cc1cccnc1)Cc1ccccc1Cl (stereo not drawn)	none
O=S1(=O)C=C(Sc2nc3cc(Cl)ccc3o2)c2ccccc21	PostGolgi ctrl 38.6 (no result: Candida biofilm)
CC(C)c1ccc(C2C(C#N)=C(N)N3C(=C2C#N)Sc2ccccc23)cc1 (stereo not drawn)	none
CCOC(=O)c1cnc2ccc(OCC)cc2c1N1CCN(c2ccccc2)CC1	PostGolgi ctrl 54
CN(Cc1cccs1)C(=O)CSc1nnnn1C	none
Cc1nn(-c2ccccc2)c2c1C(c1ccc(O)c(O)c1)N1C(=N2)C(Nc2ccccc2)=Nc2ccccc21 (stereo not drawn)	PostGolgi ctrl 51.1
CC(c1ccc(F)cc1)n1c(-c2ccc3ccccc3n2)n[nH]c1=S (stereo not drawn)	PostGolgi ctrl 36.4 (no result: Candida biofilm)
CC(Cc1ccccc1)N/C=C1\CC(=O)NC1=O (stereo not drawn)	none
Cc1ccc(-n2c(SCc3ccc(C#N)cc3)nnc2-c2ccccn2)cc1	none
CC(=Nc1ccccc1C)C1=C(O)CSC1=O	none
O=C(c1ccc(Cl)c(Cl)c1)c1cc(-c2ccccn2)c(N2CCOCC2)s1	PostGolgi ctrl 56 (no result: Candida biofilm)
COCCn1c(=S)[nH]c2cc(C(=O)N3CCc4ccccc43)ccc2c1=O	PostGolgi ctrl 96.2
O=C(NCc1ccccn1)c1ccc(Cn2cc(Br)cn2)o1	none
COCC(C)NC(=O)C1CC(c2cccc(Br)c2)=NO1 (stereo not drawn)	none
Cc1ccc(NC2=Nc3ccccc3N3C2=Nc2c(c(C)nn2-c2ccccc2)C3c2ccc(O)c(O)c2)cc1 (stereo not drawn)	none
O=C(NCC(c1cccnc1)N1CCOCC1)c1ccc2c(c1)OCO2 (stereo not drawn)	none
CCOCCCn1c(=S)[nH]c2cc(C(=O)N3CCN(C)CC3)ccc2c1=O	none
O=C(NCC(c1cccnc1)N1CCN(c2ccccc2)CC1)C1CCCCC1 (stereo not drawn)	PostGolgi yeast 46
CCOc1cc(/C=N/n2cnnc2)ccc1OC(=O)c1cccc([N+](=O)[O-])c1	PostGolgi ctrl 36.4 (no result: Candida biofilm)
C/C(N)=C(/C#N)C(=O)CSc1nc2cc(Cl)ccc2s1	PostGolgi ctrl 44 (no result: Candida biofilm)
CCCC(c1nnnn1CS(=O)(=O)c1ccc(C)cc1)N1CCN(c2ccccc2)CC1 (stereo not drawn)	PostGolgi ctrl 30.9
Cc1ccc(OCc2nnc(SCc3ccc(C#N)cc3)n2-c2ccc(C)cc2)cc1	PostGolgi ctrl 39
O=c1[nH]c(NCCO)nc2c1C1(CCCCC1)Cc1ccccc1-2	PostGolgi ctrl 30.6
Oc1ccc(C(=S)N2CCCCCC2)cc1	PostGolgi ctrl 30.2
Clc1cccc(Cl)c1Cn1c(-c2cccnc2Cl)nc2ccccc21	PostGolgi ctrl 50 (no result: Candida biofilm)
CCCCOC(=O)c1ccc(NC(=O)Nc2ccc(OC)c(OC)c2)cc1	none
Cc1cc(C)c(C)c(S(=O)(=O)Nc2ccc(OCC(=O)O)cc2)c1C	none
CCOC(=O)N1CCC(NC(=O)Cn2nc(Cc3ccncc3)c3ccccc3c2=O)CC1	none
O=C(NCC(c1cccnc1)N1CCN(c2ccc(F)cc2)CC1)c1cccc(Cl)c1 (stereo not drawn)	PostGolgi yeast 77, PostGolgi ctrl 91
CC(=O)COC(=O)c1cccc(N2C(=O)C3C4C=CC(C4)C3C2=O)c1 (stereo not drawn)	PostGolgi ctrl 31 (no result: EphB4 antag)
COc1ccc(N(C)S(=O)(=O)c2cccc(C(=O)Nc3ccc(-n4cnnn4)cc3)c2)cc1	none
O=C(NCC(c1cccnc1)N1CCN(c2ccc(F)cc2)CC1)OCc1ccccc1 (stereo not drawn)	PostGolgi yeast 59
COc1ccc(-n2c(=O)c3ccccc3n(CC(=O)NC3CCCCC3)c2=O)c(OC)c1	none
CN1CCN(C(=O)N2CCNC2=O)CC1	none
CC1CC(C)CN(c2ncnc3c2cnn3Cc2ccc(Cl)cc2)C1 (stereo not drawn)	PostGolgi ctrl 51
CCc1cc(-c2n[nH]c(=S)n2-c2ccccc2C)cs1	none (no result: Candida biofilm)
Cn1cccc1/C=N/n1c(-c2ccc(Cl)cc2)n[nH]c1=S	none (no result: Candida biofilm)
O=C(Cn1nnc(-c2ccc(S(=O)(=O)N3CCCC3)cc2)n1)NCC1CCCO1 (stereo not drawn)	PostGolgi yeast 34
Cc1ccc(CSCC(=O)N2CCOCC2)cc1	none
O=C(NO)c1ccc(C(=O)N(C2CCCCC2)C2CCCCC2)cc1	PostGolgi yeast 102, PostGolgi ctrl 96
COc1ccc(OC)c(N(CC(N)=O)S(=O)(=O)c2ccc(OC)c(OC)c2)c1	none
Cn1c(SCC(=O)NCC2CCCO2)nnc1-c1ccc(S(=O)(=O)N2CCCC2)cc1 (stereo not drawn)	none
O=C(COc1cccc2ccccc12)N1c2ccccc2CCc2ccccc21	PostGolgi ctrl 32.3 (no result: Candida biofilm)
C=CCn1c(SCC(=O)Nc2ccccc2OC)nnc1-c1ccco1	none
c1csc(Cn2c(-c3cccs3)nc3ccccc32)c1	none
O=c1oc(-c2ccc(Br)o2)nc2ccccc12	none
Cc1ccc(Nc2nc(-c3ccc(S(=O)(=O)N4CCOCC4)cc3)cs2)cc1	none (no result: PostGolgi yeast, PostGolgi ctrl, Candida biofilm)
COc1c(F)c(F)c(C(=O)Nc2ccc(N3CCN(Cc4ccccc4)CC3)cc2)c(F)c1F	none
CCc1ccc(C(=O)COC(=O)c2cnccn2)cc1	none
O=C(C(NS(=O)(=O)c1cccs1)c1ccccc1)N1CCN(c2ccccc2)CC1 (stereo not drawn)	none
CCOC(=O)c1cnc2ccc(C)cc2c1Nc1ccc(N2CCOCC2)cc1	none (no result: Candida biofilm)
O=C(CN(Cc1ccccc1)C(=O)CSc1nnc(COc2ccccc2)o1)NC1CCCC1	none (no result: PostGolgi yeast, PostGolgi ctrl)
O=Cc1cc2ccccc2nc1SCc1ccc(Cl)c(Cl)c1	PostGolgi ctrl 38.0 (no result: Candida biofilm)
CCCN(Cc1cc2ccc(C)cc2[nH]c1=O)C(=O)c1cccnc1	none
COc1ccc(NC(=O)c2ccc(CN3CCN(c4ccccc4)CC3)cc2)cc1	PostGolgi yeast 64
Cc1cccc(C)c1N1C(=O)c2ccccc2C1=O	Candida biofilm 39.5
COc1cccc(NC(=O)c2ccc(CN3CCN(c4ccccc4)CC3)cc2)c1	PostGolgi yeast 37
CN(C)c1nc(SCc2ccccc2Cl)nc2c1CCCC2	PostGolgi yeast 59, PostGolgi ctrl 36 (no result: Candida biofilm)
Cc1ccccc1NC(=O)/C(=C/c1ccccc1)c1ccccc1	PostGolgi ctrl 31.4 (no result: Candida biofilm)
CC(c1ccc(Cl)cc1)n1c(-c2ccc3ccccc3n2)n[nH]c1=S (stereo not drawn)	PostGolgi ctrl 54.6 (no result: Candida biofilm)
CC(=O)N(/N=C1\Sc2ccccc2C1=O)c1ccccc1C	PostGolgi ctrl 33
Cc1cc(C(=O)NCc2ccccc2Br)no1	none
CC(/C=C/c1cccs1)=C\C(=O)O	PostGolgi ctrl 32
CCc1nnc2n1N=C(c1ccc(-c3cc(Cl)ccc3Cl)o1)CS2	Candida biofilm 24
O=C(NCc1ccco1)C1CCCN(S(=O)(=O)c2ccc(Cl)cc2)C1 (stereo not drawn)	none (no result: Candida biofilm)
Cc1cccc(OCC2=NS(=O)(=O)c3ccccc3N2)c1	none
O=C(Oc1ccc(/C=N/O)cc1)c1ccccc1	PostGolgi ctrl 31
N#CCSc1nc2scc(-c3cccs3)c2c(=O)n1CCc1ccccc1	PostGolgi ctrl 32
O=C(NC12CC3CC(CC(C3)C1)C2)c1ccc(COc2ccc(Cl)cc2[N+](=O)[O-])o1	PostGolgi ctrl 51 (no result: Candida biofilm)
COc1cccc(C2(CSc3nnc(-c4cc(OC)c(OC)c(OC)c4)o3)OCCO2)c1	none (no result: Candida biofilm)
Cn1ccnc1SCC(=O)NC12CC3CC(CC(C3)C1)C2	none
CCCn1c(-c2cccnc2Cl)nc2cc(Cl)c(Cl)cc21	PostGolgi ctrl 43 (no result: Candida biofilm)

Source: PubChem BioAssay (several laboratories)
